Compound in the test: Cc1ccc(-c2ccc3c(ccc4sc5c(c43)NC[C@@H](C)NC5=O)n2)cn1
As to the kind of experiment: kinase activity remaining relative to vehicle control; higher = less inhibition. As to the method: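 In vitro radiometric kinase profiling of the MK2 inhibitor PF-3644022 at 0.1, 1 and 10 µM against a panel of kinases (MRC International Centre for Kinase Profiling, Dundee). Read-out is % kinase activity remaining relative to the vehicle control, mean of n=2.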

UniProt Q99683, sequence (Q99683 whole entry, looked up): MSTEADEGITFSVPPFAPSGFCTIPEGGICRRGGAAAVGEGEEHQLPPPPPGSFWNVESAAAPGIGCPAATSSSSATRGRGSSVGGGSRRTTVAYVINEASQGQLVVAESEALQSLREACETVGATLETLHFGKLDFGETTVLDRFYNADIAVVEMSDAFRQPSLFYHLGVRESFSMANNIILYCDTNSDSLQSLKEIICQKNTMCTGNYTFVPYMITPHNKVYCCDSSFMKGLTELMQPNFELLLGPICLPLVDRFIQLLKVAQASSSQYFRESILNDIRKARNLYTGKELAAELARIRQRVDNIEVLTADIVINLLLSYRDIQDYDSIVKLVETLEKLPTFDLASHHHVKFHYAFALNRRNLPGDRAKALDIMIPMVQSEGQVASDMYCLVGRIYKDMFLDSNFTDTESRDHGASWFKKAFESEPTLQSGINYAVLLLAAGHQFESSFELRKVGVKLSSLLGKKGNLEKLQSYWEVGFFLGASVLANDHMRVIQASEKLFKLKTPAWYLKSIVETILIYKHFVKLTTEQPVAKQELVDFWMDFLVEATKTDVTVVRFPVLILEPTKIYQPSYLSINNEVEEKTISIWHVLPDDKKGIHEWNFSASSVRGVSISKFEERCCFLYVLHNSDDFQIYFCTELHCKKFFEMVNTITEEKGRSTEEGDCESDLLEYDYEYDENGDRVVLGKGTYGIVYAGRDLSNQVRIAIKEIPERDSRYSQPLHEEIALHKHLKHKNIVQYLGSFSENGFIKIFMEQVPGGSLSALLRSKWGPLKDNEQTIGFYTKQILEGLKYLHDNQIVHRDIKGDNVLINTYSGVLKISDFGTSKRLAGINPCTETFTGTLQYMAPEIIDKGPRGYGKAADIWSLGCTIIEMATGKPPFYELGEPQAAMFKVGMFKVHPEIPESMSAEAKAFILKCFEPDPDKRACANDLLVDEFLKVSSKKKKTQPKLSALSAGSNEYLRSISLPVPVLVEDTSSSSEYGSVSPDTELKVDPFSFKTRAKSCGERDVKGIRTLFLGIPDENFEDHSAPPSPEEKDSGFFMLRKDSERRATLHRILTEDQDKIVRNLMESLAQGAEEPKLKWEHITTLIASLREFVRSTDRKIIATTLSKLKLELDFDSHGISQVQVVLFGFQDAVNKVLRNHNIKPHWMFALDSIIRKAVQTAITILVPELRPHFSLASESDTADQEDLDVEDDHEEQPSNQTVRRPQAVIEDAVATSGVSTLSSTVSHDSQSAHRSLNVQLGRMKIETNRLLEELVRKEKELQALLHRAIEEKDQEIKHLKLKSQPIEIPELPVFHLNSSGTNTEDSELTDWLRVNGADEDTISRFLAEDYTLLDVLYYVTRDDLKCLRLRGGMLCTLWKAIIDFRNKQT
UniProt P43403, sequence (P43403 whole entry, looked up): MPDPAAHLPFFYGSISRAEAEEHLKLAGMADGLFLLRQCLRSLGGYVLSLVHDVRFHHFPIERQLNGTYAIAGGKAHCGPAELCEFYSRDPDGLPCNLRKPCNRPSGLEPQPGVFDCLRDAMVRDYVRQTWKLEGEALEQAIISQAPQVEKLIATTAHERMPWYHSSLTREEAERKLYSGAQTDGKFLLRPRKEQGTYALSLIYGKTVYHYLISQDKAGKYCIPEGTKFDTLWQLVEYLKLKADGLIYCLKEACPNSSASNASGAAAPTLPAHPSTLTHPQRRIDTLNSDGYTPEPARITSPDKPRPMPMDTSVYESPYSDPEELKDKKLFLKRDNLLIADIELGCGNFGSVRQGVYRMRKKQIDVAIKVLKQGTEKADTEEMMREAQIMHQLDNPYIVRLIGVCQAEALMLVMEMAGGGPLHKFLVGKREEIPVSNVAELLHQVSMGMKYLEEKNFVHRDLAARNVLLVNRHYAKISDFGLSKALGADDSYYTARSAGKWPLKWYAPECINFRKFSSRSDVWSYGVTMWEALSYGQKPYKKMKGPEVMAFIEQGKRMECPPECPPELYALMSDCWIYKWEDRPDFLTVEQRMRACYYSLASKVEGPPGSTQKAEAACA
UniProt Q15118, sequence (Q15118 whole entry, looked up): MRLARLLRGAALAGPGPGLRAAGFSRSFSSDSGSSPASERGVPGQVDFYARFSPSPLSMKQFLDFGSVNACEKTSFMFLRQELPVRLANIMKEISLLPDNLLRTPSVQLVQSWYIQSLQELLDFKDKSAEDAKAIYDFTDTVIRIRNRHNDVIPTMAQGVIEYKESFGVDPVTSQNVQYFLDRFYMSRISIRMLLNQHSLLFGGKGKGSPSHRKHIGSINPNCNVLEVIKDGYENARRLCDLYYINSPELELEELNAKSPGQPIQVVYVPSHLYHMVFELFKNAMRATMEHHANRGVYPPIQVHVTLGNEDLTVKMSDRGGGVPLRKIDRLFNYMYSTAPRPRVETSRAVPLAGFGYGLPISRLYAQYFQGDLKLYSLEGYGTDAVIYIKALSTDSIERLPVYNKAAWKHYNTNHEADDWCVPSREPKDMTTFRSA
UniProt O96013, sequence (O96013 whole entry, looked up): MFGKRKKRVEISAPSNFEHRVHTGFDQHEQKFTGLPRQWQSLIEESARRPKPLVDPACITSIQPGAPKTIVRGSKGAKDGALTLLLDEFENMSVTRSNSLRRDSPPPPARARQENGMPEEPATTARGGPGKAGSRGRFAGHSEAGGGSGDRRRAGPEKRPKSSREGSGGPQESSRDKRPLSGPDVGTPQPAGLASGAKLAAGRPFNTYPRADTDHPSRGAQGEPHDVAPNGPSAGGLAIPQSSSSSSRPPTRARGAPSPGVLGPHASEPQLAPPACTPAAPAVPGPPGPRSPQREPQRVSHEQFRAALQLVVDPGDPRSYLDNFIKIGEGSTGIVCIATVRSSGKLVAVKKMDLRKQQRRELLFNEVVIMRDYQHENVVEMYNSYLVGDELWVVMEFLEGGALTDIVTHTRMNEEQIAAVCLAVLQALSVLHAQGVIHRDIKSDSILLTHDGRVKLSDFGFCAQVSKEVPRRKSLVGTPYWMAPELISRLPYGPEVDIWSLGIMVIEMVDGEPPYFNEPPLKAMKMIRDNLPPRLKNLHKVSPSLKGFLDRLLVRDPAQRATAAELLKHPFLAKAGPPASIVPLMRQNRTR
UniProt Q9BXA7, sequence (Q9BXA7 whole entry, looked up): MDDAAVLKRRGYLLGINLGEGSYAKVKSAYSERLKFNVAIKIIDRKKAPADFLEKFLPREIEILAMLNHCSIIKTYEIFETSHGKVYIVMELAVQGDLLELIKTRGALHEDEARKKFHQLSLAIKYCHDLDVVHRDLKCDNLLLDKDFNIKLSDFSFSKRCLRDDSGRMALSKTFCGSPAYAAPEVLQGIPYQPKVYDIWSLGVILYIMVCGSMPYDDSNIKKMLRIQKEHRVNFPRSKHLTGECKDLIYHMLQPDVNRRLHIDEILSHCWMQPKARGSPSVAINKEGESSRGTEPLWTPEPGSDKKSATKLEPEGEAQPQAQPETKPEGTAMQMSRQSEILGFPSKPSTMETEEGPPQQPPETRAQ
UniProt P36507, sequence (P36507 whole entry, looked up): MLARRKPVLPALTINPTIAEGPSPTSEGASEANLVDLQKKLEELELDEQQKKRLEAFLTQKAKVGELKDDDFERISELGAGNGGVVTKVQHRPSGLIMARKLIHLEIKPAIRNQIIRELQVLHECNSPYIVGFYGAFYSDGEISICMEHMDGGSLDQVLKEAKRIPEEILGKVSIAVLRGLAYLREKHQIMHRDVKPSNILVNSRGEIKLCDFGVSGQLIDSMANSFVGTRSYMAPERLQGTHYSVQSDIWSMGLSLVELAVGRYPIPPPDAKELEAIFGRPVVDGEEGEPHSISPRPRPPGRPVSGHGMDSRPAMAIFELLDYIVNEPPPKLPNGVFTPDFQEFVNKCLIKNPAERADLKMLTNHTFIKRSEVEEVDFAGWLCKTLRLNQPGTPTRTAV
UniProt Q8IVH8, sequence (Q8IVH8 whole entry, looked up): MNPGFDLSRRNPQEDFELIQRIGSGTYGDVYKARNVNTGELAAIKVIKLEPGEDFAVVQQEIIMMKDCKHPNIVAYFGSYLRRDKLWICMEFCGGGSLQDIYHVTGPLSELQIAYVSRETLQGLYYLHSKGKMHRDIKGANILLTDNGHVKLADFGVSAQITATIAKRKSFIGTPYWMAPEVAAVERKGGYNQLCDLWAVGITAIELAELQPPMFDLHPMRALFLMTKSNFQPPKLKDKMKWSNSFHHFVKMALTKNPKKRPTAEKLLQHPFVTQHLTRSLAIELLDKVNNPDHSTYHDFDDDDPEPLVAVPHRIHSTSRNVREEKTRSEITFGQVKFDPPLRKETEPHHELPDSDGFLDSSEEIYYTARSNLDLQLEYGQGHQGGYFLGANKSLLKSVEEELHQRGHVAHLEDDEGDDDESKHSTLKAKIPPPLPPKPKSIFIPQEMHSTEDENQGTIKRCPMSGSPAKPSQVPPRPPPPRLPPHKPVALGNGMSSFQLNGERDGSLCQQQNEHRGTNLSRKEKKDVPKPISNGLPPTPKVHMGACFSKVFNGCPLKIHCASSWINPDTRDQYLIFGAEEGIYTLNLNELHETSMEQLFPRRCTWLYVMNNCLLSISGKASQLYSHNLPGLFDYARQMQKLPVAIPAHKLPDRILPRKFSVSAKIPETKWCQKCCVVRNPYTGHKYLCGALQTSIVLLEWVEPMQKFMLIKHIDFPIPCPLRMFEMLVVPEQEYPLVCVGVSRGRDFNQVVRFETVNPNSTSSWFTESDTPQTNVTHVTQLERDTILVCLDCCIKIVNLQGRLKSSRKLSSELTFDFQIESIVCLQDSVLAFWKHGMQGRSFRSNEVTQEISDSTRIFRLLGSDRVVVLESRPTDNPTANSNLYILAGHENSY

For MKK2 (UniProt P36507), the kinase activity remaining runs as follows: (inhibitor concentration 0.1 µM) 113%; (inhibitor concentration 1 µM) 108%; (inhibitor concentration 10 µM) 79%.
The matching figures for PDK1 (UniProt Q15118): 104%, 107% and 95%.
As for DAPK1 (UniProt P53355), the kinase activity remaining runs as follows: (inhibitor concentration 0.1 µM) 103%; (inhibitor concentration 1 µM) 62%; (inhibitor concentration 10 µM) 15%.
The matching figures for CSK (UniProt P41240): 117%, 111% and 106%.
On to ASK1 (UniProt Q99683), for which the kinase activity remaining worked out at 106% (inhibitor concentration 0.1 µM), 80% (inhibitor concentration 1 µM) and 10% (inhibitor concentration 10 µM).
As to MAPKAP-K2, the kinase activity remaining is 24% (inhibitor concentration 0.1 µM), 9% (inhibitor concentration 1 µM) and 2% (inhibitor concentration 10 µM).
Turning to SmMLCK, the kinase activity remaining reads like this: (inhibitor concentration 0.1 µM) 118%; (inhibitor concentration 1 µM) 112%; (inhibitor concentration 10 µM) 110%.
The matching figures for PAK4 (UniProt O96013): 103%, 88% and 82%.
The like results for TSSK1 (UniProt Q9BXA7) were, in that order, 97%, 85% and 89%.
The matching figures for CK1 delta: 96%, 96% and 92%.
Take p38 beta MAPK: the kinase activity remaining is, setting by setting: (inhibitor concentration 0.1 µM) 118%; (inhibitor concentration 1 µM) 126%; (inhibitor concentration 10 µM) 117%.
The like results for ZAP70 (UniProt P43403) were, in that order, 93%, 100% and 95%.
The matching figures for MAP4K3 (UniProt Q8IVH8): 98%, 72% and 41%.

(Values after the supplement of paper PMC6378613.)
